D3 antag = qHTS of D3 Dopamine Receptor Antagonist: qHTS; max response, negative = inhibition, %; D3R cells, DiscoveRx beta-arrestin luminescence, antagonist mode; active compounds read low; 2.5% of 360,000 active; D(3) dopamine receptor (Homo sapiens), P35462; in the data active means max response below about -50%; inconclusive means no clear call, values can overlap the other calls
Target sequence (P35462 whole entry, looked up): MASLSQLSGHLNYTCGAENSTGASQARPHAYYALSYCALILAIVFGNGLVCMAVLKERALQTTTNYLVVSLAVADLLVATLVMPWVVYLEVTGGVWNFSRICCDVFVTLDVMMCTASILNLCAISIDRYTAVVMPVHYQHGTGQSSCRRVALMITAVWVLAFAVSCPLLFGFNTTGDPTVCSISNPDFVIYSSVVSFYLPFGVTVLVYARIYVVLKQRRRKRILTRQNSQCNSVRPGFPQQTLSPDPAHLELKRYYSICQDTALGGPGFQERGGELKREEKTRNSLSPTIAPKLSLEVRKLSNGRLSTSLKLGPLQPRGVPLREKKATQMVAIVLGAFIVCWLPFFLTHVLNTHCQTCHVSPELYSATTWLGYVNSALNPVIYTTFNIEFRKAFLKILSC
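Cells plated overnight at 1500 cells/well, then exposed to library compounds with dopamine controls for 90 minutes at 37 degrees C. DiscoveRx reagent added for 30–60 minutes at room temperature; luminescence read, quantitative HTS format.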
S2 tox = Viability Counterscreen for Primary qHTS for Inhibitors of ATXN expression | S2 cells (HEK-293 line with an ATXN2-luciferase reporter) viability, CellTiter-Fluor protease fluorescence, 24 h | Potency, µM (titrated, usually from 56.7 µM), most hits filed as cytotoxic | 0.49% of 400,000 active | AID 651635, 2014; further: nearly all actives have a fitted effect of over 40% in size
Integrin act MD = qHTS for Activators of Integrin-Mediated Alleviation for Muscular Dystrophy. Potency, µM (top dose mostly 38.3 µM), most hits filed as activators. alpha7betagal myoblasts, beta-gal FDG fluorescence, 48 h. 0.064% of 350,000 active; further: nearly all actives have a fitted effect of over 60% in size
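alpha7betagal+/- myoblasts (passage 13, 250/well) treated 48 h at 37C with compounds at 1:260 dilution of DMSO stock. Lysed, then beta-galactosidase activity read as FDG fluorescence (ex 480/em 540) after 30 min, with pre-read for autofluorescence.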
IL-1B inflam inh = qHTS for Inhibitors of Inflammasome Signaling: IL-1-beta AlphaLISA Primary Screen. THP-1 LPS/ATP IL-1B secretion, AlphaLISA, 16 h; active compounds read low. activity change, % at 57.5 µM. 4.7% of 360,000 active. AID 743279, 2014; in the data active means activity change below about -50%; inconclusive means mostly about -30% to -49%
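THP-1 cells pretreated 1 hr with compounds (up to 57.5 uM final), then stimulated with LPS (250 ng/mL final) plus ATP (1.25 mM final); secreted IL-1B measured by AlphaLISA after 16 hr, decreased signal indicating inhibition.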
ATXN2 expr inh = Primary qHTS for Inhibitors of ATXN expression. Potency, µM (series often up to 57 µM), actives largely listed as inhibitors. 0.72% of 360,000 active. HEK-293 ATXN2-luciferase reporter, luminescence, 24 h. AID 1745845, 2022; further: nearly all actives have a fitted effect of over 55% in size
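ATXN2-luciferase reporter cells (luciferase flanked by upstream and downstream ATXN2 gene portions) were treated 24 h at 37 °C with compounds at up to 57 uM. SteadyGlo luminescence gave expression; GF-AFC fluorescence gave viability.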
DRD3 agonist = qHTS of D3 Dopamine Receptor Agonist: qHTS | AID 652048, 2013 | D(3) dopamine receptor (Homo sapiens), P35462 | D3R DiscoveRx beta-arrestin cells, luminescence, 90 min | 0.58% of 410,000 active | max activation, %; in the data active means max activation above about 30%
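Agonist-mode cell screen: cells plated at 1500/well and incubated overnight at 37 °C, then exposed to library compounds for 90 min at 37 °C. Detection reagent was added for 30–60 min at room temperature, and luminescence was read.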
A number is an active result; 0 = inactive; ? = inconclusive; - = no result shown; ! = not active in a repeat; [ ] = dose if it differs, or a comment. Compounds with a hit are over-represented: about 7% of the library has one in this group of screens. Unless noted, the call rests on the fitted dose curve; in most records, active means well fitted curve in the direction sought with a large enough effect; inconclusive means small, poorly fitted or top-dose-only effect, or another doubt; inactive means no such curve, though single readings can be large; an effect the other way counts as inactive or inconclusive.

SMILES	D3 antag	S2 tox	Integrin act MD	IL-1B inflam inh	ATXN2 expr inh	DRD3 agonist
O=C(Nc1ccc(N2CCN(C(=O)c3ccccc3)CC2)cc1)c1cccnc1	0	0	0	-58	0	0
O=C(c1cccc(Cl)c1)N1CCN(Cc2c[nH]c3ccccc23)CC1	0	0	0	0	0	0
O=C(/C=C/c1cccc([N+](=O)[O-])c1)NC(=S)Nc1ccc(CN2CCOCC2)cc1	-58	0	0	-94	0	0
Cc1ccccc1OCc1n(CC(=O)OC2CC(C)CCC2C(C)C)c2ccccc2[n+]1C (stereo not drawn)	0	25µM	0	-97!	?	0
O=C(CSc1nnc(-c2ccc(O)cc2)n1Cc1ccco1)c1cccs1	0	0	0	0	0	0
O=C(C[n+]1ccccc1)N/N=C/c1cc(Br)cc(Br)c1O	-165	-	0	0	0	0
C=CCn1c2ccccc2c(=O)c2cc(C#CC[C@@H](C)O)ccc21	0	-	0	-67	0	0
Cc1ccc(NC(=O)c2cnn(-c3ccccc3)c2C)c(C)c1	0	0	0	-67	0	0
O=C(CN1C(=O)c2cccc3cccc1c23)NCc1ccccn1	0	0	0	0	0	0
O=C(CCSCCc1ccccn1)Nc1ccc(Cl)cn1	-62	0	0	0	0	0
Clc1ccc2nc(CN3CCCCCC3)cn2c1	-84.8	0	0	0	0	0
CCOC(=O)c1cc2c(c(-c3cccc(-c4cc5ccccc5o4)c3)n1)[C@@H](CCO)N(S(=O)C(C)(C)C)C2 (stereo partly drawn)	0	0	-	0	0	0
CCOc1ccc(NC(=O)c2sc3nc(C)nc(N4CCOCC4)c3c2C)cc1	0	0	0	-53	0	0
CCOC(=O)c1c(C)[nH]c(C)c1S(=O)(=O)NCCc1ccc(SC)cc1	0	0	0	0	-	0
CC(=O)n1c2ccccc2c2nc3ccccc3nc21	0	0	0	0	0	0
CCc1c(C(=O)NNC(=S)NC2CCCCC2)csc1C	0	0	0	0	0	0
Cc1ccc2cc(C#N)c(N3CCCN(C(=S)NCCCN(C)C)CC3)nc2c1	0	?	0	?	0	0
CC(C)(C)NCC(O)c1ccc(O)c(CO)n1 (stereo not drawn)	-	-	-	-	-	0
Cc1ccc(S(=O)(=O)NN=C2C(=O)C3CCC2C3Cl)cc1 (stereo not drawn)	0	0	0	0	0	0
O=C(C1CCCCC1)N1CCN=C1SCc1cccc([N+](=O)[O-])c1	?	0	0	-94	0	0
CC(OC(=O)c1cc(-c2cccnc2)nc2ccccc12)C(=O)Nc1ccc2ccccc2c1 (stereo not drawn)	0	0	1.1µM	0	0	0
O=C1NN(c2ccccc2)C(=O)/C1=C\c1ccccc1OCC(=O)N1CCOCC1	0	0	0	0	0	0
Oc1c(Br)cc(Br)cc1/C=N/c1nccs1	-55	0	0	0	?	0
COCCCNC(=O)c1cc2cc(S(=O)(=O)N3CCCCC3)ccc2n1C	-	-	-	-	-	0
O=C1c2cc([N+](=O)[O-])ccc2-c2cc(Br)c(N=C(NO)C(F)(F)F)cc21	0	0	0	-101	0	0
SMILES	D3 antag	S2 tox	Integrin act MD	IL-1B inflam inh	ATXN2 expr inh	DRD3 agonist
COc1cccc(CN2CCCN(S(=O)(=O)c3ccc(Br)cc3)CC2)c1	-57.1	0	0	0	0	0
COc1ccc(-c2ccc(C)cc2)cc1[C@H]1[C@@H]2C=CCC[C@@]2(C)C(=O)N1Cc1ccccc1	-56	0	0	0	?	0
COCc1cc(C)nc(Oc2ccccc2)c1C#N	0	0	0	0	0	0
Cc1ccc(CNc2ccc(O)cc2)cc1	-53	0	0	-95	0	0
COc1ccccc1-c1nnc(NC(=O)c2ccc(S(=O)(=O)N(C)C)cc2)o1	0	0	0	0	0	0
COc1ccccc1N1CCN(C2CCN(S(=O)(=O)c3ccc(C)cc3)CC2)CC1	-70.2	0	0	0	0	0
Cc1cccc(-c2nc(CS(=O)CC(=O)NCCc3ccccc3)c(C)o2)c1 (stereo not drawn)	0	0	0	0	0	0
COc1ccc(C(C[N+](=O)[O-])c2c(C)[nH]n(-c3ccccc3)c2=O)cc1 (stereo not drawn)	0	0	0	-52	0	0
COc1cccc2cc(C(=O)Nc3ccccc3Cl)/c(=N/NS(=O)(=O)c3ccccc3)oc12	0	0	0	0	0	0
CN(C)CC(O)COc1cccc(OCC(O)CN(C)C)c1 (stereo not drawn)	0	0	0	0	0	0
O=C1NC[C@H](c2ccccc2)N(CCCCC2CCCCC2)C1=O	-58.3	0	-	0	0	0
N#CNC(=Nc1ccc(Cl)cc1)Oc1ccccc1	0	0	0	-55	0	0
O=C(CCN1CCCCCC1)Nc1cccc(F)c1	?	0	0	0	0	0
COc1ccc(S(=O)(=O)N2CCN(CC(=O)Nc3ccc(C)c(F)c3)CC2)cc1	0	0	0	-61	0	0
COc1cccc(OC)c1OCC(O)CN1CCN(c2ccc(F)cc2)CC1 (stereo not drawn)	-77	?	0	0	?	0
CCCN1C/C(=C/c2ccc3c(c2)OCO3)C(=O)/C(=C/c2ccc3c(c2)OCO3)C1	0	?	?	0	?	0
COc1cc(OC)cc(C(=O)NC(C(=O)N2CCc3ccccc3C2)C(C)C)c1 (stereo not drawn)	0	0	0	0	0	0
O=C(Nc1ccc(N2CCOCC2)c(Cl)c1)c1ccc2c(c1)OCCO2	0	0	0	?	0	0
CCOC(=O)c1c(C)n(-c2ccccc2)c2ccc(O)cc12	0	0	0	0	0	0
CCCNc1c(NC(=O)COc2ccc(Cl)cc2)c(=O)oc2ccccc12	0	?	0	0	0	0

Assay outcomes: PubChem, National Center for Advancing Translational Sciences (NCATS)
